The list is not random: actives were taken first. Their share in the collection is about 2%.
M4 ag: CHRM4 agonism in calcium assay | P08173 | CHO-K1 hM4/Gqi5, Fluo-8 calcium fluorescence; vehicle 0%, full acetylcholine response 100% | activation, % at 3 µM | 360,000 tested, 0.14% active | AID 624127;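 active = activation above the run mean over all test wells plus 3 SD, cut at about 32% in these data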;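 also: peak over basal fluorescence ratio per well then scaled between controls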
Target sequence (P08173 whole entry, looked up): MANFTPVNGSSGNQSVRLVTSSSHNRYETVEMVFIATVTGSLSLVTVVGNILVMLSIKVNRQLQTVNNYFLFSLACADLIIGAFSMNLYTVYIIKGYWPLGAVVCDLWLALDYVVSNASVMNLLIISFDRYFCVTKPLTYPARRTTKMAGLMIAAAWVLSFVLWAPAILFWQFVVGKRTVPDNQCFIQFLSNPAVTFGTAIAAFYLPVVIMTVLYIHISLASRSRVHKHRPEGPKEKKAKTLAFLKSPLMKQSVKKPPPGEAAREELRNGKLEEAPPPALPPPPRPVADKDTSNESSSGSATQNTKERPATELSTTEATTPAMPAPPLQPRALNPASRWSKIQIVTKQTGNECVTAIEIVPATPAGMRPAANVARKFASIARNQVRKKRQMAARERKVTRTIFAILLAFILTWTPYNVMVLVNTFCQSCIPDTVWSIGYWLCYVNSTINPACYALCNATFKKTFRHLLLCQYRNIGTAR
CHO-K1 Ca PAM: nonselective activator or artifact in parental CHO-K1 calcium assay; ATP EC20, Fluo-8 calcium fluorescence; 0% at ATP EC20, 100% at ATP max; activation, % at 3 µM; 360,000 tested, 0.02% active;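 active = activation above the run cutoff, the mean activation of all test compounds plus 3 SD, cut at about 40% in these data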;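 also: peak over basal fluorescence ratio in a 140 s read after ATP addition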
M1 ag parental: counter-screen for M1 agonists: effect in parental CHO-K1 cells. Fluo-8 calcium fluorescence; scaled to maximal ATP response, vehicle zero. activation, % at 3 µM. 360,000 tested, 0.48% active. AID 602248; in the data active = activation above about 15%;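 also: untransfected CHO-K1 host cells lacking M1 receptor as counterscreen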
CHRM4 PAM: potentiates acetylcholine response at human M4 receptor; 360,000 tested, 0.4% active; activation, % at 3 µM; CHO-K1 hM4/Gqi5, Fluo-8 calcium fluorescence, ACh EC20; 0% = ACh EC20, 100% = maximal ACh; P08173;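 active = activation above its plate's cutoff, the mean activation of sample wells plus 3 SD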
CHO-K1 Ca antag: nonselective inhibitor or artifact in parental CHO-K1 cells; ATP-induced calcium, Fluo-8 fluorescence; inhibition, % at 3 µM; 360,000 tested, 0.6% active;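 active = inhibition above a per-plate cutoff, the plate's mean sample inhibition plus 3 SD, cut at about 24% in these data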
CHRM4 antagonist: blocks acetylcholine activation of human M4 receptor; P08173; CHO-hM4 cells, ACh EC80, Fluo-8 calcium fluorescence; inhibition, % at 3 µM; 360,000 tested, 0.73% active;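 active = inhibition above its plate's cutoff, the mean inhibition of sample wells plus 3 SD, cut at about 27% in these data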
Each line names hits and unclear results; the compound was inactive in the other large screens.

OCCN(Cc1ccccc1)CC(O)COc1ccc2c(c1)OCO2 (centres undefined)	none
Cc1ccc2[nH]c3c(N4CCc5ccccc5C4)ncnc3c2c1	CHO-K1 Ca antag 35
O=C(NCCNc1ccc([N+](=O)[O-])cc1)c1ccccc1F	none
O=C(CNC(=O)c1ccco1)OCc1cccc(Cl)c1	none
CC(C)C[C@@H]1CC2=C(C(=O)OC(C)(C)O2)[C@H](c2ccc(Cl)cc2)O1	none
O=C(NCc1ccco1)c1ccc(CN2CCOCC2)cc1	CHO-K1 Ca antag 24.2
CCOC(=O)C1(Cc2cccc(Cl)c2)CCCN(C(=O)CCOC)C1 (centres undefined)	CHRM4 PAM 24
O=c1[nH]c(C2CCCN(S(=O)(=O)c3ccccc3)C2)nc2c1nnn2Cc1ccc2c(c1)OCCO2 (centres undefined)	none
Cc1ccc2nc(-c3ccc(Cl)cc3)c(Cc3cccc(Cl)c3)n2c1	none
O=C1CN(C(=O)c2cccc(F)c2)C(c2ccc(F)cc2)c2cc(F)ccc2N1 (centres undefined)	CHRM4 antagonist 52
CCCCN(CC(=O)NC1CC1)S(=O)(=O)c1ccc(OCC)cc1	CHRM4 antagonist 29
O=C(c1ccc2c(c1)OCCO2)N1CCCCC1	CHRM4 PAM 27
CCCN1CCc2c(sc(NC(=S)NC(=O)c3ccccc3)c2C#N)C1	M1 ag parental 46.0
O=C(CSCc1ccc(F)cc1)N1CCN(c2ccccc2)CC1	CHRM4 PAM 30
CN(C(=O)COC(=O)C1c2ccccc2Oc2ccccc21)C1CCS(=O)(=O)C1 (centres undefined)	CHRM4 antagonist 95
CCCCNc1c(-c2ccc(OC)c(SC3CCCCC3)c2)nc2cnccn12	none
COc1ccccc1C(C)NC(=O)c1ccc(NC(=O)CC2SC(N3CCCC3)=NC2=O)cc1 (centres undefined)	none
CC(C)(C)OC(=O)N1CCCC(C(=O)Nc2cccc(C(=O)N3CCCC3)c2)C1 (centres undefined)	none
C=C(C)C1CC=C(C)/C(=N/NC(=O)COc2cccc(C)c2)C1 (centres undefined)	none
CCn1c(C)c(Br)c(=O)c(C(=O)OC)c1-c1ccc(Cl)cc1	none
O=C(O)C1CCCN1S(=O)(=O)c1cccc(S(=O)(=O)N2CCCC2C(=O)O)c1 (centres undefined)	CHRM4 antagonist 32
COc1cccc(Nc2ccc(-n3ccnc3)nn2)c1	M1 ag parental 15.3
CCC(C)(C(=O)Nc1c(C)cccc1C)N(C)C(=O)c1ccc2ccccc2n1 (centres undefined)	CHRM4 antagonist 36.7
CC(C)(C)CN1CCC(Oc2cccc(C(=O)NCCCOc3cccnc3)c2)CC1	CHO-K1 Ca antag 24, CHRM4 antagonist 68
CCOC(=O)C(=O)C1=C(N2CCOCC2)/C(=C\c2cccc([N+](=O)[O-])c2)CC1	none
O=[N+]([O-])c1ccc(N/N=C/C=C/c2ccco2)cc1	M4 ag 37.6, M1 ag parental 20.7
COc1ccccc1NC(=O)CSCc1nc2ccccc2[nH]1	CHRM4 PAM 21
Cc1nn(-c2ccccc2)c(Cl)c1/C=N/O	none
COc1cc2c(cc1OC)CN(C(=O)c1cccc(S(=O)(=O)N3CCc4ccccc43)c1)CC2	none
CC1CCCN(S(=O)(=O)c2ccc(NC(=O)Cc3ccc(S(=O)(=O)N4CCOCC4)s3)cc2)C1 (centres undefined)	CHO-K1 Ca antag 25
OC(c1cc(-c2ccc(C(F)(F)F)cc2)nc(C(F)(F)F)c1)C1CCCCN1 (centres undefined)	M1 ag parental 18
O=S(=O)(/N=C(/Nc1cccnc1)c1ccccc1)c1ccc(F)cc1F	none
Cc1cccc(N2CC(c3nc4ccccc4[nH]3)CC2=O)c1 (centres undefined)	none
Cc1ccc([N+](=O)[O-])c(OCCN2CCCCCC2)c1	M1 ag parental 16
O=C(Nc1cccc(C(=O)N2CCCC2)c1)C1CCC1	none
O=C1CC(c2ccccc2)CC(=O)C1CS(=O)(=O)c1ccccc1 (centres undefined)	none
N#C/C(=C\c1ccc(N2CCOCC2)o1)C(=O)NCCc1ccccc1	M4 ag 34, M1 ag parental 23
CC1=NOC(=O)/C1=C/c1ccc(-c2ccc(Cl)cc2)o1	CHRM4 antagonist 34
CC1=C(C(=O)NCc2ccc3c(c2)OCO3)C2(CCC(C)CC2)OC1=O (centres undefined)	CHRM4 antagonist 60.5
Cc1cc(C(=O)OCC(=O)NCc2ccco2)c(C)o1	none
Cc1ccc(C)c(N2CCN(C3C(=O)Nc4ccccc4-n4nnnc43)CC2)c1 (centres undefined)	none (no result: CHO-K1 Ca PAM, M1 ag parental, CHO-K1 Ca antag)
CC(C1=C(CCN(C)C)Cc2ccccc21)c1ccccn1 (centres undefined)	CHRM4 antagonist 64.1
O=C(c1ccco1)N1CCN(Cc2nc3ccc([N+](=O)[O-])cc3c(=O)n2-c2ccccc2F)CC1	CHO-K1 Ca antag 28
O=C(NC1CCCCC1)N1CCc2ccccc2C1	none
CCCCCCn1c(CN2CCN(CCO)CC2)nc2c1c(=O)n(C)c(=O)n2C	CHO-K1 Ca antag 24.0
Cc1ccc2nc3c(cc2c1)c(C)nn3-c1ccccc1	CHRM4 PAM 31
COc1ccccc1C(=O)NCc1nnc(SCC(=O)Nc2nccs2)n1C	none
O=C(c1cc(N2C(=O)C3C4CCC(C4)C3C2=O)ccc1Cl)N1CCN(c2ccccc2)CC1 (centres undefined)	M1 ag parental 23
Oc1ccccc1Oc1ncc(Br)c(Cl)n1	none
Cc1ccc(-c2nc(P(=O)(c3ccccc3)c3ccccc3)c(N3CCOCC3)o2)cc1	none
Cc1cccc(OCC(=O)N2CCN(C(=O)c3ccco3)CC2)c1	none
Cc1nc2ccn(Cc3ccccc3)c(=O)c2cc1C(=O)N1CCN(c2ccccc2)CC1	CHRM4 PAM 13.9
Cc1[nH]c2ccccc2c1C(=O)CN1C(=O)NC2(CC(C)CC(C)(C)C2)C1=O (centres undefined)	M1 ag parental 35.4
O=C(N/N=C/c1ccccc1)c1ccc(NC(=O)c2ccc(F)cc2)cc1	CHRM4 PAM 24
